Assay results as given in the supplement of paper PMC11732987, “Enantioselective OTUD7B fragment discovery through chemoproteomics screening and high-throughput optimisation” (Communications Chemistry, 2025).

What was measured:
Test in all cases: log2 ratio of Biotin-Ahx-Ub-VS probe labelling (fragment/DMSO); higher = less target engagement (more negative = stronger competition), active = hit call of the paper (q ≤ 0.05, log2 ratio ≤ -1)
Conditions in all cases: compound concentration: 200 uM; treatment time: 3 h
USP19 = biological target: T1, USP19 (UniProt O94966)
T1 sequence (whole entry): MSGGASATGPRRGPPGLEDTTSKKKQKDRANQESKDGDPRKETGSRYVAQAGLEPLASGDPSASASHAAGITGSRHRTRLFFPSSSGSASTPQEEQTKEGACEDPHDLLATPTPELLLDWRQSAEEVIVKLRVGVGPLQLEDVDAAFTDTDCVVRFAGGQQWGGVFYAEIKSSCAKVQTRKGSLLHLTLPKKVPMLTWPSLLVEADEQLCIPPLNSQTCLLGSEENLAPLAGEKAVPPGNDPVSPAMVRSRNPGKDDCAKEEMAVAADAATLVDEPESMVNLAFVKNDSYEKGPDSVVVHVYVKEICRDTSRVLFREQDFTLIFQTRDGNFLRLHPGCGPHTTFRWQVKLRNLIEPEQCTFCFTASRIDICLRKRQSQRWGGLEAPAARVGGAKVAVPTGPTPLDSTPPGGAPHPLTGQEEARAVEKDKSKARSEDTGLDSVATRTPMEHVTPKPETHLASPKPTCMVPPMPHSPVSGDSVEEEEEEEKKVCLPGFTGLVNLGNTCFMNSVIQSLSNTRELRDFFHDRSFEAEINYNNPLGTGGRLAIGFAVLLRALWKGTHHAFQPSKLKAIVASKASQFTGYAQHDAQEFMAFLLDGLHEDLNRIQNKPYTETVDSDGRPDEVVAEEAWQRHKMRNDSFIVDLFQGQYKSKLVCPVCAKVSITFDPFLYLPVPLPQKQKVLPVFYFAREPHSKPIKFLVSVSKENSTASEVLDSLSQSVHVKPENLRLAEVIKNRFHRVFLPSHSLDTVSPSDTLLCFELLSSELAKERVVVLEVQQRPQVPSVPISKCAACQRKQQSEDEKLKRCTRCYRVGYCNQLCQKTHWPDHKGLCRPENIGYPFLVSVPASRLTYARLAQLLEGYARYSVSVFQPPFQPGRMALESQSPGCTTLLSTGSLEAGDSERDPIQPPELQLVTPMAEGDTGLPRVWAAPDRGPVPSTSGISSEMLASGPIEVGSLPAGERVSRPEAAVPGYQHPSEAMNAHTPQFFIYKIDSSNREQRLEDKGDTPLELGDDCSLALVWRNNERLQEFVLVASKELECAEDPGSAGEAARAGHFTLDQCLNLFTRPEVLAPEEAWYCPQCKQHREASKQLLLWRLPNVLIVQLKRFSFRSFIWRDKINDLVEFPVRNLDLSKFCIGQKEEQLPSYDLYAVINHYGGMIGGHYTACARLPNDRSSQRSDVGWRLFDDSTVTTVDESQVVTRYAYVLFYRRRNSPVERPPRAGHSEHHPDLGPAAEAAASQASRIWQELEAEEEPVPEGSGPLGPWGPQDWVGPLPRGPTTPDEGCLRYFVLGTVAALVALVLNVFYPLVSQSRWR
In short: (§1)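 Labelled DUBs from HEK293T lysate were NeutrAvidin-enriched, digested with LysC and trypsin, and run by diaPASEF LC-MS/MS. Before that, each 495 µg sample in Tris/CHAPS/IGEPAL buffer with protease inhibitors was treated in triplicate with fragment at 200 µM or vehicle for 3 h, then with Biotin-Ahx-Ub-VS at 0.5 µM final for 1 h. Values are average log2 ratios of fragment over vehicle by unpaired t-test, based on global-median-normalised Spectronaut label-free quantities from proteins with ≥2 unique peptides.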

USP22 = biological target: T2, USP22 (UniProt Q9UPT9)
T2 sequence (whole entry): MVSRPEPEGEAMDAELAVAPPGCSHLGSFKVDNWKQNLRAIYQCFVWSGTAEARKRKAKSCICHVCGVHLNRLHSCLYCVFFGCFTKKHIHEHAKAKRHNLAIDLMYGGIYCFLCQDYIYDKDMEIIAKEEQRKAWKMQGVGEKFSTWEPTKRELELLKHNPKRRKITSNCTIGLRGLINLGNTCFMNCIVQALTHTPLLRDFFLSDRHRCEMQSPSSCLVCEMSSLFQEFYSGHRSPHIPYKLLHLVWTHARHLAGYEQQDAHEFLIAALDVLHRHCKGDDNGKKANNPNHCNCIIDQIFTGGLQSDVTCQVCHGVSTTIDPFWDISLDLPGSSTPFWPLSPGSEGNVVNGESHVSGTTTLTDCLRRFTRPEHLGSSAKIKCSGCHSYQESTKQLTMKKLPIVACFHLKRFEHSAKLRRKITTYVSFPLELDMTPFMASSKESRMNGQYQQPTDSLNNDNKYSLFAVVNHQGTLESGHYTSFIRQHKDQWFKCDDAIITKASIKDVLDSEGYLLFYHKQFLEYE
In short: as §1

USP24 = USP24 (UniProt Q9UPU5)
In short: as §1

USP25 = biological target: T3, USP25 (UniProt Q9UHP3)
T3 sequence (whole entry): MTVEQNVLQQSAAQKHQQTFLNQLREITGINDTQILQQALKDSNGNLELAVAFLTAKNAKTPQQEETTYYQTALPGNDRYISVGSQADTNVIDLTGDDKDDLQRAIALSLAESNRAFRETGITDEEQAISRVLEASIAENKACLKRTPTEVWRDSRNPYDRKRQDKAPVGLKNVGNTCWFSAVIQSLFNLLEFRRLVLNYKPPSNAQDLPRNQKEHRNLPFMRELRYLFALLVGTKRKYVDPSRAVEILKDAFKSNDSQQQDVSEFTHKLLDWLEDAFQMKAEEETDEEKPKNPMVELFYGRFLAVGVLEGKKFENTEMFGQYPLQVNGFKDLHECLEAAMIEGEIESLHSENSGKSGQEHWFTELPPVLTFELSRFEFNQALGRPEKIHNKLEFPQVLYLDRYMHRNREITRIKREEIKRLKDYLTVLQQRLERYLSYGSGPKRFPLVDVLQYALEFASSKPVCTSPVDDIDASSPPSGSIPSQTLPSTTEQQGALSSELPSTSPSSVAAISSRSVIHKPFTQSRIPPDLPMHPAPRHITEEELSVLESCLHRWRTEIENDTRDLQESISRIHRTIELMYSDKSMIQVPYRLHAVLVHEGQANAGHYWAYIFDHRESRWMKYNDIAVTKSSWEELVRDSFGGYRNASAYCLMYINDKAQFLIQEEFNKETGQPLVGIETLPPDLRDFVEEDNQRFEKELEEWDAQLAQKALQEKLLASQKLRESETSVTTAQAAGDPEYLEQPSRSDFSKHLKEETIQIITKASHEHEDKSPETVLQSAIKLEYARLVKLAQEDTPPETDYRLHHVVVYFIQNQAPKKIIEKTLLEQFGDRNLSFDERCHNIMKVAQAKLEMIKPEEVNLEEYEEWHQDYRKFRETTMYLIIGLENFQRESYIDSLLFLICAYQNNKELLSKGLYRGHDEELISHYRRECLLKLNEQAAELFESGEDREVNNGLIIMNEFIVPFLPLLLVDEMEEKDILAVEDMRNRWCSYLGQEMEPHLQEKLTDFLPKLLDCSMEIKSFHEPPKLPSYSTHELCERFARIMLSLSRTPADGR
In short: as §1

USP28 = biological target: T4, USP28 (UniProt Q96RU2)
T4 sequence (whole entry): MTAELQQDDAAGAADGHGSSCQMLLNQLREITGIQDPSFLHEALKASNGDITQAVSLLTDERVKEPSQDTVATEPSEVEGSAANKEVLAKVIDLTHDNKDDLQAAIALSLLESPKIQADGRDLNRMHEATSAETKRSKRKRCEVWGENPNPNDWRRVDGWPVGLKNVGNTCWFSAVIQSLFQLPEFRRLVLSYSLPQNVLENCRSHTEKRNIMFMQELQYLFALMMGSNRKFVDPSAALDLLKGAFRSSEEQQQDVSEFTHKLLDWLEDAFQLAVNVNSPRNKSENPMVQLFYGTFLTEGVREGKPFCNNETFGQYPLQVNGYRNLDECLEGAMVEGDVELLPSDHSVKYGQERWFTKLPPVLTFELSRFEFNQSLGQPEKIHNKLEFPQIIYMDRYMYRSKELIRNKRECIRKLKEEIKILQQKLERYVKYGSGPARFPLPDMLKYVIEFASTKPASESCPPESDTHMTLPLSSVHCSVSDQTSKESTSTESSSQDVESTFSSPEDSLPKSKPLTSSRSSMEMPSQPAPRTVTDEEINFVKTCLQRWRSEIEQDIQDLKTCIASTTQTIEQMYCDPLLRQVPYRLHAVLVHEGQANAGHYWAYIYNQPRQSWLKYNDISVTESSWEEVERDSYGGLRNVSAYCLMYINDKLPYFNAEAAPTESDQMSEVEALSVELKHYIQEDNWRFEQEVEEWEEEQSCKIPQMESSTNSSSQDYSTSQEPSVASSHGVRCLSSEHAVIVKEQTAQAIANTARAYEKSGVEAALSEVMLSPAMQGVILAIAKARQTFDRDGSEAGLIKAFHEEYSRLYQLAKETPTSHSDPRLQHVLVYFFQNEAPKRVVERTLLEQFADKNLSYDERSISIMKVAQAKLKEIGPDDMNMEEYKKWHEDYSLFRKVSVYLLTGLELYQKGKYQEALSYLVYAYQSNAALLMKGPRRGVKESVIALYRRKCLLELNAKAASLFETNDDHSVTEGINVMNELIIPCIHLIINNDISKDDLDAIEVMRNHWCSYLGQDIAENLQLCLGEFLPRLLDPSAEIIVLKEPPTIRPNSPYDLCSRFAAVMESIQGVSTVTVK
In short: as §1

Measured: log2 ratio of Biotin-Ahx-Ub-VS probe labelling

Chain of USP24 (Q9UPU5 whole entry): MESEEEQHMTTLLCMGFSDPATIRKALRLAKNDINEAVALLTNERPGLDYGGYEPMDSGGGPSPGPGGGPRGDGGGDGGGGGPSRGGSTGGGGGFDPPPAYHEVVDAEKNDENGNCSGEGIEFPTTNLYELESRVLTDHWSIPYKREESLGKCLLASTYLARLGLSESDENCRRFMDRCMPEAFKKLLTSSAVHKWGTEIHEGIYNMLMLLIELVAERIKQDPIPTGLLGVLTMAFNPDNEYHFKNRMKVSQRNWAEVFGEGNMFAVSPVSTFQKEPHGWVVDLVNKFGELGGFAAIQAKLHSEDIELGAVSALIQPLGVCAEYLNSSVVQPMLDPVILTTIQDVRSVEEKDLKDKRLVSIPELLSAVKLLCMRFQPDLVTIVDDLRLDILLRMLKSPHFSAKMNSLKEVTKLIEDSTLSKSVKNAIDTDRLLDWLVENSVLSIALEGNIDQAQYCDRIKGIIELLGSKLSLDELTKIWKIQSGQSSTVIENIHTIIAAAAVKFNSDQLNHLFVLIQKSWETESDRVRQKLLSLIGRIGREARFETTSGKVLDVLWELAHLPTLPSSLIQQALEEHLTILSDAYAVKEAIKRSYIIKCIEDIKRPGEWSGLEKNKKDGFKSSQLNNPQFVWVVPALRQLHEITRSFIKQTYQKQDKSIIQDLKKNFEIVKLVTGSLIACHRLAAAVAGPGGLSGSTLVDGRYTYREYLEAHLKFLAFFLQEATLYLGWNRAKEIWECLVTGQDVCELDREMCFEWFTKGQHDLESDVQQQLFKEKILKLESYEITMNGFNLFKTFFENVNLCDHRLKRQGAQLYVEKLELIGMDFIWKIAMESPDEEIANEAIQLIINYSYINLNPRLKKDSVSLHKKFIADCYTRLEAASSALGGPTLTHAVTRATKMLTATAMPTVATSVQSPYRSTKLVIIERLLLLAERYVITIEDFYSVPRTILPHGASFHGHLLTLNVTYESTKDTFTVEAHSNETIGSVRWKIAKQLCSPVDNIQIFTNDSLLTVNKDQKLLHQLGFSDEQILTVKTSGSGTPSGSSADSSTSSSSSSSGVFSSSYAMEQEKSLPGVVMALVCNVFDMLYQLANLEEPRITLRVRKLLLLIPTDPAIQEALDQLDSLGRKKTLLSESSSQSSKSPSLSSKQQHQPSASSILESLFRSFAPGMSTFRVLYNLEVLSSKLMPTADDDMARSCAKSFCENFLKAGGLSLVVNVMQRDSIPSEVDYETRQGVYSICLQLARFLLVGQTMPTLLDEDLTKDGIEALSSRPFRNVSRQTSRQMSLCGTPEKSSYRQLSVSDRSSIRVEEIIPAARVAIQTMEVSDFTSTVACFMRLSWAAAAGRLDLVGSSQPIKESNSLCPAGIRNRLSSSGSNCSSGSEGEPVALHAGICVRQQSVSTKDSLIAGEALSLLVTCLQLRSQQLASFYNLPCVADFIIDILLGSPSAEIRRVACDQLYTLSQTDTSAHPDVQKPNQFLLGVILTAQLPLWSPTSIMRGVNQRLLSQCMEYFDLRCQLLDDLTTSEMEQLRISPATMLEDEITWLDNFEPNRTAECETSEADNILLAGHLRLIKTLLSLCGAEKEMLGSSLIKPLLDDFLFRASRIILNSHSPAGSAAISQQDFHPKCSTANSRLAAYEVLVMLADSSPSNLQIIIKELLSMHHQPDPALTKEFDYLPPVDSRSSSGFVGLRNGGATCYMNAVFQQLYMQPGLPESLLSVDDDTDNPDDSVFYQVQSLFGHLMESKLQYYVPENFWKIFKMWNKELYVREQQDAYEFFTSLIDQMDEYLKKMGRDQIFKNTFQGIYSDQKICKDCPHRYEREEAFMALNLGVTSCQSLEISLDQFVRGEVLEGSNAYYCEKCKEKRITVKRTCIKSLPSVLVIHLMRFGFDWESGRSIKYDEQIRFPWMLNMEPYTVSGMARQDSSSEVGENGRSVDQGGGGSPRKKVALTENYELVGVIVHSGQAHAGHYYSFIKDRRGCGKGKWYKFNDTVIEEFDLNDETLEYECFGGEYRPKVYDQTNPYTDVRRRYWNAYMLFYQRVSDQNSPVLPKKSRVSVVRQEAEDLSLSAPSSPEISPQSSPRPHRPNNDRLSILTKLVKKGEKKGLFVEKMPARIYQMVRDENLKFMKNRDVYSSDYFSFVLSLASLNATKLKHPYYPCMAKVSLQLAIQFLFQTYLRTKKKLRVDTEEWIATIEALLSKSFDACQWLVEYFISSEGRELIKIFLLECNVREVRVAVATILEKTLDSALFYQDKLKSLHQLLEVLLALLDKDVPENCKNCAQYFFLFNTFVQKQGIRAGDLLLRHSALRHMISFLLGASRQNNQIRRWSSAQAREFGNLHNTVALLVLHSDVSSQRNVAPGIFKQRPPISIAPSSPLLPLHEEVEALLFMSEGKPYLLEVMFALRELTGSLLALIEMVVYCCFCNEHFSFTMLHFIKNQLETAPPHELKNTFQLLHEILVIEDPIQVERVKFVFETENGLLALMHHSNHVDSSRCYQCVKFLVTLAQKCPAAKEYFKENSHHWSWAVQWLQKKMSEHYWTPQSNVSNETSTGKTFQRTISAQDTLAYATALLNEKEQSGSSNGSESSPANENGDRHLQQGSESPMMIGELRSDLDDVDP

Cc1ccc(CN(C)C(=O)CCl)o1
inactive: USP19 -0.241 | USP22 -0.454 | USP24 -0.411 | USP25 -0.156 | USP28 -0.465
